Source: PubChem
Shown are actives, neighbours in structure and some others; about 7.5% of the full set was active somewhere.
NPC1 promoter act – qHTS Assay for NPC1 Promoter Activators | 320,000 compounds, 2.4% hits | Potency, µM (doses to about 9.22 µM), for the others: at the highest dose activation, hits mostly activators | Huh7 NPC1 promoter luciferase reporter, 24 h; further: % of control where 0% means no effect; nearly all actives have a fitted effect of over 60% in size
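NPC1 promoter–luciferase Huh7 cells; 24 h compound; luminescence.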
ELG1 genotox – qHTS screen for small molecules that induce genotoxicity in human embryonic kidney (HEK293T) cells expressing luciferase-tagged ELG1. Potency, µM (series often up to 46 µM), without a hit: at the top dose activity change, positive = activation, actives largely listed as activators. AID 504466, 2011. 330,000 compounds, 1.3% hits. HEK293T ELG1-luciferase reporter, luminescence, 16 h; further: % of control where 0% means no effect; nearly all actives have a fitted effect of over 60% in size
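DMSO vehicle served as control against compound-treated ELG1-luciferase HEK293T cells; exposure lasted 16 hr at 37 °C and 5% CO2, followed by ONE-Glo luminescence detection after 30 min.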
Rab9 promoter act – qHTS Assay for Rab9 Promoter Activators; 320,000 compounds, 2.8% hits; AID 485297, 2010; Huh7 Rab9 promoter-luciferase reporter, luminescence, 24 h; Potency, µM (series often up to 9.22 µM), for inactives: at the highest dose activation, negative = inhibition, usual class: activators; further: % of control where 0% means no effect; nearly all actives have a fitted effect of over 60% in size
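Cell-based reporter: Huh7 stable for Rab9 promoter-driven luciferase, plated in reduced-serum medium with 10% FBS at 1500 cells/well, compound-treated 24 h at 37 °C, luminescence read after 10 min reagent.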
Luc counter – Counterscreen for Luciferase (Kinase-Glo TM) Inhibition; Luciferin 4-monooxygenase (Photuris pensylvanica), Q27757; Kinase-Glo luciferase, ATP luminescence, 8 min; Potency, µM (titrated, usually from 38.3 µM), without a hit: top-dose activity change, negative = inhibition, usual class: inhibitors; 200,000 compounds, 0.28% hits; further: on the % scale 0 is the no-effect control and ±100 the full control effect; nearly all actives have a fitted effect of over 60% in size
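Kinase-Glo luciferase light output from ATP and luciferin was measured with 10 uM ATP, within the enzyme's linear range. Buffer: 50 mM imidazole pH 7.2, 50 mM KCl, 7 mM MgCl2, 0.01% Tween 20, 0.05% BSA; luminescence read after 8 min at ambient temperature.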
SMN2 splice up – qHTS Assay for Enhancers of SMN2 Splice Variant Expression. HEK293 SMN2-luciferase splicing reporter, luminescence, 30-36 h. Potency, µM (titrated, usually from 46.1 µM), inactives show at the top dose activity change, positive = activation, actives largely listed as activators. 210,000 compounds, 2.8% hits; further: % of control where 0% means no effect; nearly all actives have a fitted effect of over 55% in size
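HEK293 cells carry an SMN2 minigene-luciferase reporter in which exon 7 inclusion puts luciferase in frame. Cells were seeded at 2000 cells/well, attached for 10-12 hours, then exposed to compounds for 30-36 hours at 37C before ONE-Glo luminescence.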
FLuc counter – qHTS profiling assay for firefly luciferase inhibitor/activator using purifed enzyme and Km concentrations of substrates (counterscreen for miR-21 project) | Luciferin 4-monooxygenase (Photinus pyralis), P08659 | purified FLuc, Km substrates, luminescence inhibition | Potency, µM (top dose mostly 57.5 µM), for inactives: at the top dose activity change, negative = inhibition, most hits filed as inhibitors | 360,000 compounds, 6.9% hits;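 further: plate controls were vehicle for no effect and reference inhibitor for full effect; nearly all actives have a fitted effect of over 55% in size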
Target sequence (P08659 whole entry, looked up): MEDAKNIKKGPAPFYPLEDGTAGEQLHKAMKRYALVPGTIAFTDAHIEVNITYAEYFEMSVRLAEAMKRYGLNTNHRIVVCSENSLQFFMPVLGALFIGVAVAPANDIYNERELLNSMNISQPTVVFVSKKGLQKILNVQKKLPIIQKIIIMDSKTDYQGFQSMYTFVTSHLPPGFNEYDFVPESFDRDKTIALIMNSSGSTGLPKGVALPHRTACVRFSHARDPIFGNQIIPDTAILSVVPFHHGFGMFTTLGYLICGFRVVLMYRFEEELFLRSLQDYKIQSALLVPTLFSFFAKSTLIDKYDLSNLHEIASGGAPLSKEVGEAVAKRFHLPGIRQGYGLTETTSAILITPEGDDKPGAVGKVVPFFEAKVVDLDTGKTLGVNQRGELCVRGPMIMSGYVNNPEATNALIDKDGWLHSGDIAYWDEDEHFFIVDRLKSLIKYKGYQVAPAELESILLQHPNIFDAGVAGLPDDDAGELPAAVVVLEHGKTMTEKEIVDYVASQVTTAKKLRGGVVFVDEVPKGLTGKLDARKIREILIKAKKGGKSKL
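Purified P. pyralis luciferase, 10 nM final, with Km-level 10 uM D-luciferin and 10 uM ATP in 50 mM Tris acetate pH 7.5, 10 mM Mg acetate, 0.01% Tween-20, 0.05% BSA; 6-point qHTS titration about 60 µM downward; luminescence read.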
* marks the source's active call; other numbers are inactive results; ? = inconclusive; / = no result given; [ ] = dose if it differs, or a comment. The call rests on the fitted dose curve; in most records, active means well fitted curve in the direction sought with a large enough effect; inconclusive means small, poorly fitted or top-dose-only effect, or another doubt; inactive means no such curve, though single readings can be large; an effect the other way counts as inactive or inconclusive. Potency means the concentration at half of the fitted maximal effect.

SMILES | NPC1 promoter act | ELG1 genotox | Rab9 promoter act | Luc counter | SMN2 splice up | FLuc counter
COc1ccc(CCNC(=O)c2cnn(-c3cccc(C)c3)c2C2CCNCC2)cc1OC | / | / | / | / | / | 0%
NNC(=O)c1cccc(COc2ccc3c(c2)CCC3)c1 | 0.22µM* | ? | 0.32µM* | -17% | 0.4µM* | 2.4µM*
CCOc1ccc(-c2nnc(NC3=NCCCCC3)o2)cc1 | ? | 2.3µM* | 1.6µM* | 14% | 13µM* | 4.8µM*
Cc1ccc(NC(=O)c2ccc3c(=O)n4c(nc3c2)CCCCC4)nc1 | 28% | -2% | ? | / | / | ?
COc1ccc(C(=O)Nc2cccc(C(C)=O)c2)cc1OC | 18% | 18% | 7% | -17% | 14% | ?
Nc1cc(-c2ccccc2)nn1S(=O)(=O)c1ccc(Br)cc1 | 1% | 0% | 6% | -1% | -35% | 0%
COc1ccc(NC(=O)Nc2cccc(-c3cn4cccnc4n3)c2)cc1 | / | / | / | / | 5% | 1.7µM*
O=C(NCc1ccccc1)c1cc2ccccc2oc1=O | 19% | ? | -2% | / | / | 15µM*
CCOc1ccc(OCc2cccc(C(=O)Nc3ccc(CN4CCCCC4)cc3)c2)cc1 | 0.35µM* | 1.3µM* | 0.45µM* | -2% | 1.8µM* | 6µM*
CC(C)(C)c1ccc(-c2cnco2)cc1 | 2% | 3% | 1% | / | / | 17µM*
CCOc1ccc(-c2cc(CCCC(=O)Nc3cc(OC)ccc3OC)no2)cc1 | -4% | -9% | -4% | -1% | -17% | 6µM*
O=C(CC1(O)C(=O)Nc2ccccc21)c1ccccc1O (stereo not given) | -4% | 2% | 10% | 5% | 11% | -1%
O=C(Nc1cccc(NC(=O)c2ccccc2Cl)c1)c1ccc([N+](=O)[O-])o1 | -16% | -20% | 4% | / | / | 21µM*
O=C(NCCc1csc(-c2ccccc2)n1)c1c(F)cccc1F | 2% | -14% | -1% | 4% | -66% | ?
Cc1ccc(O)c(NC(=O)c2cc([N+](=O)[O-])ccc2Cl)c1 | 0% | -15% | -8% | 2% | -82% | 0%
N/C(=N\OC(=O)c1ccc(Cl)cc1Cl)c1ccccc1 | 4.5µM* | ? | 0.5µM* | 11µM* | ? | 0.17µM*
Cc1ccc(NC(=O)ON=C2CCCC2)cc1 | ? | 21µM* | 3.5µM* | 0% | ? | 8.5µM*
CCOC(=O)N1CCC(N2CCCC(C(=O)c3ccc4cc(OC)ccc4c3)C2)CC1 (stereo not given) | -5% | 0% | -4% | 0% | / | -11%
CCOc1ccc(S(=O)(=O)Nc2cccc(C(=O)NCCCn3ccnc3)c2)cc1 | -2% | -2% | -4% | / | / | -13%
CCCOc1ccc(CNC(=O)c2oc3ccc4c(c3c2C)C(=O)CC(C)(CC)O4)cc1 (stereo not given) | / | / | / | / | -23% | ?
Cc1ccc(/C(N)=N/OC(=O)c2ccc3ccccc3c2)cc1 | ? | ? | ? | / | / | 6.7µM*
CCOC(=O)c1cnc2c(Cl)cc(Cl)cc2c1Nc1cc(C(=O)O)ccc1C | / | / | / | / | -7% | 12µM*
CC[C@]12CCCN3CCc4c(n(c5ccccc45)C(=O)C1)[C@H]32 | / | / | / | 2% | / | /
COc1ccc(C(=O)CNc2ccc(C)cc2C)cc1 | 23% | 12% | 36% | / | / | 12µM*
N#CCCN(C(=O)COC(=O)CCc1nc2ccccc2c(=O)[nH]1)c1ccc(F)cc1 | -4% | 0% | -9% | / | / | 4%
Cc1cc(NC(=O)Cc2ccccc2)no1 | -3% | 2% | -5% | 0% | -22% | 2%
CCCCOC(=O)c1ccc(NC(=O)c2ccoc2C)cc1 | 21% | 21µM* | ? | -2% | ? | ?
CSC(=N)N | 4%[46.1 µM] | / | -16%[46.1 µM] | -9% | 5% | /
